In PubChem BioAssay AID2155 (National Center for Advancing Translational Sciences (NCATS), 2009):
Active and inactive are the calls of the source. Calls follow the shape of the full dose curve.

target: Polyunsaturated fatty acid lipoxygenase ALOX15 (Homo sapiens) (UniProt P16050); experiment: Cuvette-Based Assay fo Inhibitors of 15-hLO-1 (15-human lipoxygenase 1): Series 1 - Round 1; conditions: purified 15-hLO-1, cuvette UV 234 nm product formation
From the text: Assay Provider: Holman, T.R., University of California, Santa Cruz Screening Center PI: Austin, Christopher P. Screening Center: NIH Chemical Genomics Center Human lipoxygenase 15hLO-1 is a member of the closely related lipoxygenase family of enzymes which catalyze the site-specific oxidation of arachidonic acid to various hormone precursor molecules and as such is a candidate for drug development in a variety of disease areas, such as cancer and inflammation. The enzyme activity of 15hLO-1 was determined by a direct measurement of product formation by monitoring the absorbance at 234 nm in a 2 mL cuvette. IC50 values of inhibitors were obtained by measuring the enzymatic rate at a variety of concentrations (Carroll et al, Segraves et al). A purified preparation of human 15hLO-1 was supplied by Professor Ted Holman, University of California, Santa Cruz. This assay is includes some confirmation and follow-up compounds for related primary screening assay AID 887. The follow-up compounds focus on analogues of current lead 15hLO-1 inhibitor series.
For control experiments, 2 mL of substrate buffer (7 uM arachidonic acid / 25 mM HEPES / 0.01% (v/v) Triton X-100, pH 7.5) was aliquoted in a cuvette with a magnetic stir bar. After equilibrium was ensured, an aliquot of inhibitor solvent was added (DMSO or MeOH), and equilibrium was once again assured. The reaction was started by adding enzyme to the cuvette and the reaction was followed until completed. The inhibition experiments were performed as above, except the actual inhibitory compound was added instead of vehicle. To achieve an IC50, typically 5 concentrations of the inhibitor were studied. If the inhibitor concentration was constant, then five different reaction volumes were used. Step \ Parameter \ Value \ Description 1; UV-Vis; 234 nm; Equilibration 2; Reagent; 2 mL; Substrate buffer 3; UV-Vis; 234 nm; Equilibration 4; Reagent; varies; Compound 5; UV-Vis; 234 nm; Equilibration 6; Reagent; 50-200 nM; Enzyme 15hLO-1 7; UV-Vis; 234 nm; Enzymatic reaction Step \ Notes 1. Blank cuvette to air. 2. 7 uM AA, 25 mM HEPES, 0.01% Triton X-100, pH 7.5. 3. No change in absorbance ensured. 4. Compound vehicle or compound in various concentrations depending on potency. 5. No change in absorbance ensured. 6. Enzyme concentration to achieve reaction rate between 0.02 and 0.04 AU/s. 7. Enzymatic reaction visualized until completion.

Chain of Polyunsaturated fatty acid lipoxygenase ALOX15 (Homo sapiens) (P16050 whole entry, looked up): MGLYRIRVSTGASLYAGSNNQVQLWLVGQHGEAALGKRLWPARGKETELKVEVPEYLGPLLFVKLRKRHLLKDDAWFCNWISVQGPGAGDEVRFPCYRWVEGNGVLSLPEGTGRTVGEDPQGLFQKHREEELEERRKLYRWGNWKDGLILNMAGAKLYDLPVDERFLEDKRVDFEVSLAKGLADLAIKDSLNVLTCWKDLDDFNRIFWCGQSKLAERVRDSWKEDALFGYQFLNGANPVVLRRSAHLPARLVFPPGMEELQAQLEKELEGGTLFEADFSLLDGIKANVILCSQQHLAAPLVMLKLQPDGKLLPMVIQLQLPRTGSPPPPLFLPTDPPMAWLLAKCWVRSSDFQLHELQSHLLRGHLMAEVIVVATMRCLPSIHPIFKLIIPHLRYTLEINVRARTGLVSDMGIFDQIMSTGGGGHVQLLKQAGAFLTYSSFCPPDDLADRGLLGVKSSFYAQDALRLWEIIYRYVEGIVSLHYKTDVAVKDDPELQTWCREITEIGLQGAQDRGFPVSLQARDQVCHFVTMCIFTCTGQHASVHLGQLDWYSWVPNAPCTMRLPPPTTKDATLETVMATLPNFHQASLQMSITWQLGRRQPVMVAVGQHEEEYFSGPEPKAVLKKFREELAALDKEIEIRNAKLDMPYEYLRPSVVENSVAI

Potency, active:
OCC#CCSc1nnc(-c2cccc3ccccc23)o1 1000 nM
O=C(OCC#CCSc1nnc(-c2cccc3ccccc23)o1)c1ccc(Cl)cc1 18 nM
N#Cc1nc(-c2cccc3ccccc23)oc1NCC#CCOC(=O)c1cccs1 25000 nM
O=C(OCC#CCNc1nnc(-c2cccc3ccccc23)o1)c1cccs1 1000 nM
O=C(OCC#CCSc1nnc(-c2cccc3ccccc23)o1)c1cnc[nH]1 1000 nM
O=C(NCC#CCSc1nnc(-c2cccc3ccccc23)o1)c1cccs1 1000 nM
C=CCNc1nnc(-c2cccc3ccccc23)o1 1000 nM
COc1ccc(C(=O)OCC#CCSc2nnc(-c3cccc4ccccc34)o2)cc1 22 nM
O=C(OCC#CCSc1nnc(-c2cccc3ccccc23)s1)c1cccs1 25000 nM
O=C(OCC#CCSc1nnc(-c2cccc3ccccc23)o1)c1ccc(Br)cc1 16 nM
CC(C)Nc1oc(-c2cccc3ccccc23)nc1C#N 190 nM
